PubChem BioAssay (Tox21)
Calls of active or inactive are those of the source. Calls come from the whole dose curve.

biological target: Thyrotropin-releasing hormone receptor (Homo sapiens) (UniProt P34981); assay: qHTS assay to identify small molecule agonists of the thyrotropin-releasing hormone receptor (TRHR) signaling pathway (AID 1346891); details: TRHR-HEK293 calcium fluorescence, agonist mode; series mostly up to 57.6 µM; activation: at the top concentration;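 note: HEK293 cells expressing TRHR with calcium dye readout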
Sequence (P34981 whole entry, looked up): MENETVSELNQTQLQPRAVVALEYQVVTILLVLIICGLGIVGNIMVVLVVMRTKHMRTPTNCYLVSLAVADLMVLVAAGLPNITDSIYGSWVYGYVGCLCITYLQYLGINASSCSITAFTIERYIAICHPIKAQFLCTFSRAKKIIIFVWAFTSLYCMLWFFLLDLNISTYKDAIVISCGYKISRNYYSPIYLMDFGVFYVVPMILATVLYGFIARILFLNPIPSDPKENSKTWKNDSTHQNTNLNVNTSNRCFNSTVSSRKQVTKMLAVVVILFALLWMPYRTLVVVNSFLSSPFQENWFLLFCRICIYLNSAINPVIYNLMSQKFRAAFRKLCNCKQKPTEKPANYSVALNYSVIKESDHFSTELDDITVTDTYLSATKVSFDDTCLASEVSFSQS
Source text: National Center for Advancing Translational Sciences [NCATS] NIH Chemical Genomics Center [NCGC] U.S. Environmental Protection Agency [EPA] National Institutes of Environmental Health Sciences [NIEHS] National Toxicology Program [NTP] Assay overview: Thyrotropin-releasing hormone (TRH) receptor (TRHR) is a G-protein-coupled receptor which binds the tripeptide thyrotropin releasing hormone. TRHR is found in the brain and, when bound by TRH, acts (through phospholipase C) to increase intracellular inositol trisphosphate. It plays a crucial role in the anterior pituitary where it controls the synthesis and secretion of thyroid stimulating hormone and prolactin. The TRHR-Hek293 assay is a cell-based assay, and it has the potential to screen G protein-coupled receptors. A compound/drug can either activate (agonist) or suppress (antagonist) GPCRs that can be monitored by levels of intracellular calcium. Using this assay, the Tox21 10K compound library was screened to identify potential TRHR agonists.
Assay Protocol Summary: The TRHR-Hek293 cells were dispensed at 1500cells/4uL/well in 1536-well black-clear bottom plates using a Multidrop dispenser. After the assay plates were incubated at a 37 C/5% CO2 incubator for 18 hours, 4 uL of Dye-Loading Solution was added to each well. The plates were incubated at 37 C for 2 hours. For agonist mode, 23 nL of compounds dissolved in DMSO, positive controls or DMSO only was transferred to the assay plate by a pin tool. The fluorescence intensity in the plates was measured using FDSS 7000EX kinetic plate reader for 3 min at 1 sec intervals. Each test compound was measured at 15 concentrations and in triplicates.
% is set by controls: 0 for no effect and ±100 for the full control effect.

Row | Compound | activation | Potency
1 | Cl/C=C\Cl | -0.115% (inactive) | 
2 | CCOP(=O)(OCC)O/C(=C/Cl)c1ccc(Cl)cc1Cl | 2.26% (inactive) | 
3 | NS(=O)(=O)C(F)(F)C(F)(F)C(F)(F)C(F)(F)C(F)(F)C(F)(F)C(F)(F)C(F)(F)F | 2.11% (inactive) | 
4 | O=C1C(=O)c2cccc3cccc1c23 | 2.03% (inactive) | 
5 | CCOP(=O)(OCC)SCCSCC |  | inactive
6 | COc1nn(CSP(=S)(OC)OC)c(=O)s1 | -0.647% (inactive) | 
7 | COc1cc(Cl)c(OC)cc1Cl | -0.0768% (inactive) | 
8 | c1cc2ccc3cccc4ccc(c1)c2c34 | -1.21% (inactive) | 
9 | CCOc1ccc(C(C)(C)COCc2cccc(Oc3ccccc3)c2)cc1 | 0.827% (inactive) | 
10 | CCOP(=S)(Oc1ccc([N+](=O)[O-])cc1)c1ccccc1 (stereo not given) | 0.611% (inactive) | 
11 | O=Cc1ccc2c(c1)OCO2 | -0.0165% (inactive) | 
12 | CC(=O)CCC(C)=O | 0.083% (inactive) | 
13 | Nc1nc(=S)[nH][nH]1 | -0.0158% (inactive) | 
14 | CCCCCCCCCCOC(=O)c1ccccc1C(=O)OCCCCCCCCCC | 0.0639% (inactive) | 
15 | Clc1cc(C(Cl)(Cl)Cl)cnc1Cl | 0.0227% (inactive) | 
16 | C=CC(C)=O | -0.0824% (inactive) | 
17 | COC(=O)C(Br)CBr (stereo not given) | -0.408% (inactive) | 
18 | CC(Cl)Cl | -0.0081% (inactive) | 
19 | O=C(NCc1cccnc1)Nc1ccc([N+](=O)[O-])cc1 | -0.11% (inactive) | 
20 | Clc1cccc2ccccc12 | 0.301% (inactive) | 

Row | Compound | activation | Potency
21 | O=C(NC(=O)c1c(F)cccc1F)Nc1ccc(OC(F)(F)C(F)OC(F)(F)F)c(Cl)c1 (stereo not given) | -1.06% [at 26.5 µM] (inactive) | 
22 | BrCC(Br)C1CCC(Br)C(Br)C1 (stereo not given) | 0.887% (inactive) | 
23 | S=C=NCc1ccccc1 | -0.27% (inactive) | 
24 | COP(=S)(Oc1cc(Cl)c(Br)cc1Cl)c1ccccc1 (stereo not given) | 0.574% (inactive) | 
25 | O=NN1CCCCCC1 | 0.0646% (inactive) | 
26 | CCCCN=C=O | 0.0069% (inactive) | 
27 | CN(N=O)c1ccc([N+](=O)[O-])cc1 | -0.531% (inactive) | 
28 | CCOc1nc(F)cc2nc(S(=O)(=O)Nc3c(Cl)cccc3Cl)nn12 | 0.22% (inactive) | 
29 | O=C(O)c1ccccc1C(=O)Nc1cccc2ccccc12 | -0.346% (inactive) | 
30 | O=C(CBr)Nc1ccc(Cl)cc1C(=O)c1ccccc1F | -0.161% [at 26.5 µM] (inactive) | 
31 | Nc1nc(N)nc(N)n1 | 0.229% (inactive) | 
32 | CCc1ccc(C(=O)NN(C(=O)c2cc(C)cc(C)c2)C(C)(C)C)cc1 | -1.21% (inactive) | 
33 | C[N+](C)(C)CCCl | -0.0015% (inactive) | 
34 | C=C(C#N)CCC#N | -0.263% (inactive) | 
35 | C=CC(=O)OCC(C)C | 0.965% (inactive) | 
36 | CCC(Cl)CCl (stereo not given) | 0.172% (inactive) | 
37 | Sc1ccccc1Cl | -0.537% [at 26.5 µM] (inactive) | 
38 | CC(=O)NC1CCSC1=O (stereo not given) | 0.391% [at 26.5 µM] (inactive) | 
39 | O=[Se]=O | 0.26% [at 26.5 µM] (inactive) | 
40 | CCCCCCCCOC(=O)c1ccc(C(=O)OCCCCCCCC)c(C(=O)OCCCCCCCC)c1 | -0.0512% (inactive) | 
